From PubChem BioAssay (NCATS)
Records with an inconclusive call do not appear. Active and inactive are the calls of the source. Calls come from the whole dose curve; as a rule, active = well fitted curve in the direction sought with a large enough effect; inconclusive = small, poorly fitted or top-dose-only effect, or another doubt; inactive = no such curve, though single readings can be large; an effect the other way counts as inactive or inconclusive.

Legend:
[1] = target: Ubiquitin carboxyl-terminal hydrolase 1 (Homo sapiens) (UniProt O94782); assay: Inhibitors of USP1/UAF1: Pilot qHTS (AID 504865);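 note: rhodamine fluorescence freed from ubiquitin-rhodamine substrate followed over time; top concentration of the series differs between compounds; % is set by controls: 0 for no effect and ±100 for the full control effect; nearly all actives have a fitted effect of over 35% in size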
Method in brief: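 Enzyme-free wells gave the negative control, while test wells held 1nM USP1/UAF1 preincubated with compound for 15 min at room temperature. Ub-Rho at 150nM final started the reaction, and fluorescence at 480/540 nm was recorded kinetically.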

[2] = target: Luciferin 4-monooxygenase (Photinus pyralis) (UniProt P08659); assay: Biochemical firefly luciferase enzyme assay for NPC (AID 624030);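 note: purified P. pyralis luciferase at 10 nM with luciferin and ATP substrate; 0% = DMSO and -100% = full luciferase inhibition by PTC124 control; nearly all actives have a fitted effect of over 70% in size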
Method in brief: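 Direct inhibition of firefly luciferase enzyme (10 nM final, 50 mM Tris Acetate) assessed by luminescence within 5 minutes. Percent activity scaled between DMSO and PTC124 positive control, with concentration-effect curves classified by fit quality and response.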

[3] = S16 Schwann cell viability assay (CellTiter-Glo assay) (AID 624031);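 note: native untransfected S16 rat Schwann cells; cellular ATP luminescence as a viability measure; plate controls were DMSO-treated cells for no effect and cell-free wells for full effect; nearly all actives have a fitted effect of over 70% in size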
Method in brief: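 Cells were seeded at 500-750 per well in phenol red-free DMEM with 10% FBS and left overnight. Compounds or DMSO were pinned in, incubation ran 24 h at 37 °C/5% CO2, then CellTiter-Glo reagent was added and luminescence measured.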

[4] = S16 Schwann cell PMP22 intronic element firefly luciferase assay (AID 624032);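 note: plate controls were DMSO for no effect and PTC124 positive control mean for full effect; nearly all actives have a fitted effect of over 30% in size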
Method in brief: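 Luciferase reporter of PMP22 intronic-element expression in stably transfected S16 rat Schwann cells, read by ONE-Glo luminescence after 24 h compound exposure at 37 C. Activity scaled between DMSO (0%) and positive-control PTC124; concentration-effect curves quality-classified.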

[5] = qHTS profiling for inhibitors of Plasmodium falciparum proliferation (AID 504749);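 note: 0% = DMSO vehicle and full inhibition = artemisinin control; nearly all actives have a fitted effect of over 60% in size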; details: P. falciparum in erythrocytes, SYBR Green DNA, 72 h, at 28.7 µM (top of the series)
Method in brief: (§1)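 SYBR Green fluorescence of parasite DNA, read after lysis and overnight dark incubation, measured growth over 72 h in erythrocyte culture at 0.3% parasitemia and 2.5% hematocrit. Data normalised to DMSO and 0.29 uM artemisinin, with plate-drift correction.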

3D7 = assay: as above; details: P. falciparum in erythrocytes, SYBR Green DNA, 72 h; series mostly up to 28.7 µM
Method in brief: as §1

7G8 = assay: as above; details: P. falciparum in erythrocytes, SYBR Green DNA, 72 h; series mostly up to 28.7 µM
Method in brief: as §1

AA1029 = assay: as above; details: P. falciparum in erythrocytes, SYBR Green DNA, 72 h; series mostly up to 28.7 µM
Method in brief: as §1

AS120 = assay: as above; details: P. falciparum in erythrocytes, SYBR Green DNA, 72 h; series mostly up to 28.7 µM
Method in brief: as §1

ATS189 = assay: as above; details: P. falciparum in erythrocytes, SYBR Green DNA, 72 h; series mostly up to 28.7 µM
Method in brief: as §1

ATS95 = assay: as above; details: P. falciparum in erythrocytes, SYBR Green DNA, 72 h; series mostly up to 28.7 µM
Method in brief: as §1

C2A = assay: as above; details: P. falciparum in erythrocytes, SYBR Green DNA, 72 h; series mostly up to 28.7 µM
Method in brief: as §1

CP185 = assay: as above; details: P. falciparum in erythrocytes, SYBR Green DNA, 72 h; series mostly up to 28.7 µM
Method in brief: as §1

CP191 = assay: as above; details: P. falciparum in erythrocytes, SYBR Green DNA, 72 h; series mostly up to 28.7 µM
Method in brief: as §1

CP192 = assay: as above; details: P. falciparum in erythrocytes, SYBR Green DNA, 72 h; series mostly up to 28.7 µM
Method in brief: as §1

CP194 = assay: as above; details: P. falciparum in erythrocytes, SYBR Green DNA, 72 h; series mostly up to 28.7 µM
Method in brief: as §1

CP201 = assay: as above; details: P. falciparum in erythrocytes, SYBR Green DNA, 72 h; series mostly up to 28.7 µM
Method in brief: as §1

CP203 = assay: as above; details: P. falciparum in erythrocytes, SYBR Green DNA, 72 h; series mostly up to 28.7 µM
Method in brief: as §1

CP211 = assay: as above; details: P. falciparum in erythrocytes, SYBR Green DNA, 72 h; series mostly up to 28.7 µM
Method in brief: as §1

CP215 = assay: as above; details: P. falciparum in erythrocytes, SYBR Green DNA, 72 h; series mostly up to 28.7 µM
Method in brief: as §1

CP217 = assay: as above; details: P. falciparum in erythrocytes, SYBR Green DNA, 72 h; series mostly up to 28.7 µM
Method in brief: as §1

CP237 = assay: as above; details: P. falciparum in erythrocytes, SYBR Green DNA, 72 h; series mostly up to 28.7 µM
Method in brief: as §1

CP238 = assay: as above; details: P. falciparum in erythrocytes, SYBR Green DNA, 72 h; series mostly up to 28.7 µM
Method in brief: as §1

CP247 = assay: as above; details: P. falciparum in erythrocytes, SYBR Green DNA, 72 h; series mostly up to 28.7 µM
Method in brief: as §1

CP250 = assay: as above; details: P. falciparum in erythrocytes, SYBR Green DNA, 72 h; series mostly up to 28.7 µM
Method in brief: as §1

CP252 = assay: as above; details: P. falciparum in erythrocytes, SYBR Green DNA, 72 h; series mostly up to 28.7 µM
Method in brief: as §1

CP256 = assay: as above; details: P. falciparum in erythrocytes, SYBR Green DNA, 72 h; series mostly up to 28.7 µM
Method in brief: as §1

CP260 = assay: as above; details: P. falciparum in erythrocytes, SYBR Green DNA, 72 h; series mostly up to 28.7 µM
Method in brief: as §1

CP262 = assay: as above; details: P. falciparum in erythrocytes, SYBR Green DNA, 72 h; series mostly up to 28.7 µM
Method in brief: as §1

CP265 = assay: as above; details: P. falciparum in erythrocytes, SYBR Green DNA, 72 h; series mostly up to 28.7 µM
Method in brief: as §1

CP266 = assay: as above; details: P. falciparum in erythrocytes, SYBR Green DNA, 72 h; series mostly up to 28.7 µM
Method in brief: as §1

CP268 = assay: as above; details: P. falciparum in erythrocytes, SYBR Green DNA, 72 h; series mostly up to 28.7 µM
Method in brief: as §1

CP269 = assay: as above; details: P. falciparum in erythrocytes, SYBR Green DNA, 72 h; series mostly up to 28.7 µM
Method in brief: as §1

CP286 = assay: as above; details: P. falciparum in erythrocytes, SYBR Green DNA, 72 h; series mostly up to 28.7 µM
Method in brief: as §1

CP291 = assay: as above; details: P. falciparum in erythrocytes, SYBR Green DNA, 72 h; series mostly up to 28.7 µM
Method in brief: as §1

CP297 = assay: as above; details: P. falciparum in erythrocytes, SYBR Green DNA, 72 h; series mostly up to 28.7 µM
Method in brief: as §1

CP305 = assay: as above; details: P. falciparum in erythrocytes, SYBR Green DNA, 72 h; series mostly up to 28.7 µM
Method in brief: as §1

CP315 = assay: as above; details: P. falciparum in erythrocytes, SYBR Green DNA, 72 h; series mostly up to 28.7 µM
Method in brief: as §1

CP325 = assay: as above; details: P. falciparum in erythrocytes, SYBR Green DNA, 72 h; series mostly up to 28.7 µM
Method in brief: as §1

CP329 = assay: as above; details: P. falciparum in erythrocytes, SYBR Green DNA, 72 h; series mostly up to 28.7 µM
Method in brief: as §1

CP335 = assay: as above; details: P. falciparum in erythrocytes, SYBR Green DNA, 72 h; series mostly up to 28.7 µM
Method in brief: as §1

DIV14 = assay: as above; details: P. falciparum in erythrocytes, SYBR Green DNA, 72 h; series mostly up to 28.7 µM
Method in brief: as §1

DIV17 = assay: as above; details: P. falciparum in erythrocytes, SYBR Green DNA, 72 h; series mostly up to 28.7 µM
Method in brief: as §1

DIV30 = assay: as above; details: P. falciparum in erythrocytes, SYBR Green DNA, 72 h; series mostly up to 28.7 µM
Method in brief: as §1

Dd2 = assay: as above; details: P. falciparum in erythrocytes, SYBR Green DNA, 72 h; series mostly up to 28.7 µM
Method in brief: as §1

ECU = assay: as above; details: P. falciparum in erythrocytes, SYBR Green DNA, 72 h; series mostly up to 28.7 µM
Method in brief: as §1

FAB9 = assay: as above; details: P. falciparum in erythrocytes, SYBR Green DNA, 72 h; series mostly up to 28.7 µM
Method in brief: as §1

GB4 = assay: as above; details: P. falciparum in erythrocytes, SYBR Green DNA, 72 h; series mostly up to 28.7 µM
Method in brief: as §1

HB3 = assay: as above; details: P. falciparum in erythrocytes, SYBR Green DNA, 72 h; series mostly up to 28.7 µM
Method in brief: as §1

ICS = assay: as above; details: P. falciparum in erythrocytes, SYBR Green DNA, 72 h; series mostly up to 28.7 µM
Method in brief: as §1

JCK = assay: as above; details: P. falciparum in erythrocytes, SYBR Green DNA, 72 h; series mostly up to 28.7 µM
Method in brief: as §1

N140 = assay: as above; details: P. falciparum in erythrocytes, SYBR Green DNA, 72 h; series mostly up to 28.7 µM
Method in brief: as §1

P93_24 = assay: as above; details: P. falciparum in erythrocytes, SYBR Green DNA, 72 h; series mostly up to 28.7 µM
Method in brief: as §1

P94_40 = assay: as above; details: P. falciparum in erythrocytes, SYBR Green DNA, 72 h; series mostly up to 28.7 µM
Method in brief: as §1

PAD = assay: as above; details: P. falciparum in erythrocytes, SYBR Green DNA, 72 h; series mostly up to 28.7 µM
Method in brief: as §1

PC15 = assay: as above; details: P. falciparum in erythrocytes, SYBR Green DNA, 72 h; series mostly up to 28.7 µM
Method in brief: as §1

PC26 = assay: as above; details: P. falciparum in erythrocytes, SYBR Green DNA, 72 h; series mostly up to 28.7 µM
Method in brief: as §1

PC49 = assay: as above; details: P. falciparum in erythrocytes, SYBR Green DNA, 72 h; series mostly up to 28.7 µM
Method in brief: as §1

SC27B = assay: as above; details: P. falciparum in erythrocytes, SYBR Green DNA, 72 h; series mostly up to 28.7 µM
Method in brief: as §1

TAB109 = assay: as above; details: P. falciparum in erythrocytes, SYBR Green DNA, 72 h; series mostly up to 28.7 µM
Method in brief: as §1

TAB113 = assay: as above; details: P. falciparum in erythrocytes, SYBR Green DNA, 72 h; series mostly up to 28.7 µM
Method in brief: as §1

TAB165 = assay: as above; details: P. falciparum in erythrocytes, SYBR Green DNA, 72 h; series mostly up to 28.7 µM
Method in brief: as §1

W2 = assay: as above; details: P. falciparum in erythrocytes, SYBR Green DNA, 72 h; series mostly up to 28.7 µM
Method in brief: as §1

Chain of Luciferin 4-monooxygenase (Photinus pyralis) (P08659 whole entry, looked up): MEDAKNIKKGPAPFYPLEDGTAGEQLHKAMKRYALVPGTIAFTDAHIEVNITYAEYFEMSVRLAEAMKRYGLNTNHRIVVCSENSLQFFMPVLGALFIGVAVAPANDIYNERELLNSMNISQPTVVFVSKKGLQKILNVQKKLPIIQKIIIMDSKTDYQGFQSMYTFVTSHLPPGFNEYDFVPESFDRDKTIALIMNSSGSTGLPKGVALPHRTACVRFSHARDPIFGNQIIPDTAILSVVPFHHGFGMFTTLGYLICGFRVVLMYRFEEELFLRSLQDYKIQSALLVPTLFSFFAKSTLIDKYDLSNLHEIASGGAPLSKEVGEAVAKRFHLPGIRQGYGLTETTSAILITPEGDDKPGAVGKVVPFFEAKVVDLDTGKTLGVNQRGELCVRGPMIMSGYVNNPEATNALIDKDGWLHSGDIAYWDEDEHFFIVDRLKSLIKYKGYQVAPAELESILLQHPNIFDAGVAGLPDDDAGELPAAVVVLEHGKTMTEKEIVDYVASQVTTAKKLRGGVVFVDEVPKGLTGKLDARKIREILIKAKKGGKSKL
Chain of Ubiquitin carboxyl-terminal hydrolase 1 (Homo sapiens) (O94782 whole entry, looked up): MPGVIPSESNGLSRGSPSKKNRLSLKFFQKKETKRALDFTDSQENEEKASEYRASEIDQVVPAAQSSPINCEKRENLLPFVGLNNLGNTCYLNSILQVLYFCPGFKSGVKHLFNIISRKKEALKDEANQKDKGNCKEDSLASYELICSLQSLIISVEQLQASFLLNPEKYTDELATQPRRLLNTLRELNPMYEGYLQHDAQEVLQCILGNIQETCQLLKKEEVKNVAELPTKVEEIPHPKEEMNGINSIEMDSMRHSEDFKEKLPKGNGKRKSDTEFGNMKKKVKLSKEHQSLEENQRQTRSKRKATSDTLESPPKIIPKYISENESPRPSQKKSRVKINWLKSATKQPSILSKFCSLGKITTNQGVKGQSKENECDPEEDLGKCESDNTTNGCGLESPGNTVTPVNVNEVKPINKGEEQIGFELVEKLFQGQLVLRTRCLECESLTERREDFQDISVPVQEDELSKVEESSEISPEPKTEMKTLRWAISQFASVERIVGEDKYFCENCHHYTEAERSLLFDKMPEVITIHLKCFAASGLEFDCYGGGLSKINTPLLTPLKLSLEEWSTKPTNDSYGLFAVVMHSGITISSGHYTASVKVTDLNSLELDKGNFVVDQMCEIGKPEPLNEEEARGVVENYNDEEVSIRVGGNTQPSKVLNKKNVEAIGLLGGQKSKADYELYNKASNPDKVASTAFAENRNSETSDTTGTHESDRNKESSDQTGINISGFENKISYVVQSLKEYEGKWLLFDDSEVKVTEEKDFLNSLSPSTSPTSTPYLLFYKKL

CC(N)C(=O)NCC(=O)NC1CSSCC(C(=O)O)NC(=O)C(CO)NC(=O)C(C(C)O)NC(=O)C(Cc2ccccc2)NC(=O)C(C(C)O)NC(=O)C(CCCCN)NC(=O)C(Cc2c[nH]c3ccccc23)NC(=O)C(Cc2ccccc2)NC(=O)C(Cc2ccccc2)NC(=O)C(CC(N)=O)NC(=O)C(CCCCN)NC1=O (centres undefined)
inactive: Potency [1] | Potency [2] | Potency [3] | Potency [4] | activity, negative = inhibition ([5]; parasite line A) 12% | activity, negative = inhibition ([5]; parasite line B) 4.8% | Potency (3D7) | Potency (7G8) | Potency (AA1029) | Potency (AS120) | Potency (ATS189) | Potency (ATS95) | Potency (C2A) | Potency (CP185) | Potency (CP191) | Potency (CP192) | Potency (CP194) | Potency (CP201) | Potency (CP203) | Potency (CP211) | Potency (CP215) | Potency (CP217) | Potency (CP237) | Potency (CP238) | Potency (CP247) | Potency (CP250) | Potency (CP252) | Potency (CP256) | Potency (CP260) | Potency (CP262) | Potency (CP265) | Potency (CP266) | Potency (CP268) | Potency (CP269) | Potency (CP286) | Potency (CP291) | Potency (CP297) | Potency (CP305) | Potency (CP315) | Potency (CP325) | Potency (CP329) | Potency (CP335) | Potency (DIV14) | Potency (DIV17) | Potency (DIV30) | Potency (Dd2) | Potency (ECU) | Potency (FAB9) | Potency (GB4) | Potency (HB3) | Potency (ICS) | Potency (JCK) | Potency (N140) | Potency (P93_24) | Potency (P94_40) | Potency (PAD) | Potency (PC15) | Potency (PC26) | Potency (PC49) | Potency (SC27B) | Potency (TAB109) | Potency (TAB113) | Potency (TAB165) | Potency (W2)
